Assay outcomes deposited in PubChem by several laboratories.
An excerpt weighted towards active compounds, which were near 1.5% of everything screened.
Bcl-xL primary: blocks human Bcl-xL binding to Bim BH3 peptide. Q07817. GST-Bcl-xL / FITC-Bim BH3 peptide fluorescence polarization. inhibition, % at 10.9 µM. 320,000 compounds, 0.7% hits;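 active = inhibition above the mean of all tested compounds plus 3 SD, cutoff set per campaign, cut at about 30% in these data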;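 note: 0% = DMSO wells and 100% = unlabeled Bim-BH3 peptide competitor; inhibitors lower millipolarization by displacing the labeled peptide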
Target sequence (Q07817 whole entry, looked up): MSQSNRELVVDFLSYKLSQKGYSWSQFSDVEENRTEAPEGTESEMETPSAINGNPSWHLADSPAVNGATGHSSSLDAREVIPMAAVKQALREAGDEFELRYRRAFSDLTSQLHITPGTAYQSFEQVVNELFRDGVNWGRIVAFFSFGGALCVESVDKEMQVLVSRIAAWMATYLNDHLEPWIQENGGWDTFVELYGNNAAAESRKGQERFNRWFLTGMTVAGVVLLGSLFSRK
eLon inh: inhibits E. coli Lon protease; purified E. coli Lon protease, fluorescence polarization; inhibition, % at 7.94 µM; 360,000 compounds, 0.42% hits; AID 602123; in the data active = inhibition above about 13%, passing the limit was not always enough;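 note: 0% = enzyme with probe and DMSO and 100% = no enzyme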
MCL1-BIM inh: MCL1-BIM-BH3 interaction inhibition (human); Q07820; GST-MCL1 / FITC-Bim-BH3 fluorescence polarization; inhibition, % at 10.9 µM; 320,000 compounds, 0.68% hits;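 active = inhibition above the mean inhibition of all tested compounds plus 3 SD, set per campaign, cut at about 40% in these data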;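 note: 0% = DMSO wells and 100% = unlabeled Bim-BH3 peptide control; higher means more loss of mP so more displacement of Bim peptide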
Target sequence (Q07820 whole entry, looked up): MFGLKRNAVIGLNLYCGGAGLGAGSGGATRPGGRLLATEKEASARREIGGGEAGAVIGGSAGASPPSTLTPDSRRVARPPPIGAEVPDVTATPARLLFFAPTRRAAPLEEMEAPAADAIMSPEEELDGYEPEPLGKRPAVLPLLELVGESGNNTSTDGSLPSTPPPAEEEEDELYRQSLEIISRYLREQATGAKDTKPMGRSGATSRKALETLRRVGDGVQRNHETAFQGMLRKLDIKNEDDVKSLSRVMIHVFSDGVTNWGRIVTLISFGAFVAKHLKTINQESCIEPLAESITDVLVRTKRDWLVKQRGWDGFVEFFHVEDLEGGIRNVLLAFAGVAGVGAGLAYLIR
GLD-1 TGE inh: GLD-1-TGE RNA interaction inhibition (C. elegans); inhibition, % at 5.96 µM; 320,000 compounds, 0.44% hits; purified GLD-1 + fluorescein TGE RNA, fluorescence polarization;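 active = percent inhibition above a per-plate cutoff, the plate mean of test compounds plus 3 SD, cut at about 30% in these data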;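 note: 0% = DMSO wells with GLD-1 and probe and 100% = wells lacking GLD-1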
MEX-5 binding: C. elegans MEX-5 TCR-2 RNA binding activity. Q9XUB2. activity score (negative = inhibition of binding), % at 10 µM. 300,000 compounds, 0.38% hits. AID 1832. MEX-5/FITC-TCR2 RNA binding, fluorescence polarization; stronger effect = lower value;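 active = inhibition past about -25% in most replicates, and total fluorescence under double the plate's negative control median, limit read from the data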;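 note: 0% = DMSO and -100% = 5 µM competing unlabeled TCR2 RNA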
EBV gp42 block: blocks Epstein-Barr virus glycoprotein 42 binding; Fluorescence polarization binding assay, mP read-out; inhibition, % (tested at 21.74 µM); 220,000 compounds, 0.42% hits; Q1HVG2; in the data active = inhibition above about 50%
Bcl-xL conf: counter-screen for MCL1 inhibitors: confirmation of human Bcl-xL inhibitors; shares compounds with MCL1-BIM inh; GST-Bcl-xL / FITC-Bim BH3 peptide FP binding; inhibition, % at 10.9 µM; 1,700 compounds, 54% hits;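 active = inhibition above a cutoff equal to the mean inhibition of all tested compounds plus 3 SD, cut at about 30% in these data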;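 note: 0% = DMSO wells and 100% = unlabeled Bim BH3 control peptide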
MCL1 inh confirm: MCL1-BIM-BH3 interaction inhibition, confirmation | inhibition, % at 10.9 µM | GST-MCL1 / FITC-Bim-BH3 fluorescence polarization | 1,700 compounds, 61% hits | shares compounds with MCL1-BIM inh | AID 2168;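 active = inhibition above the average of all tested compounds plus 3 SD, cut at about 40% in these data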;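 note: 0% = DMSO wells and 100% = unlabeled Bim-BH3 control peptide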
* marks the source's active call; other numbers are inactive results; ? = inconclusive; . = no result shown.

SMILES	Bcl-xL primary	eLon inh	MCL1-BIM inh	GLD-1 TGE inh	MEX-5 binding	EBV gp42 block	Bcl-xL conf	MCL1 inh confirm
Nc1nc2c(ncn2[C@@H]2O[C@H](CNC(=O)[C@H](N)Cc3ccccc3)[C@@H](O)[C@H]2O)c(=O)[nH]1	.	-4	.	.	.	.	.	.
CCOC(=O)COn1c(=O)c(-c2ccc(OC)c(OC)c2)[n+]([O-])c2ccccc21	14	.	72*	5	-11	-9	18	13
C=C1CCN([C@H](C(=O)NCc2ccc(OC)cc2)C(C)C)S(=O)(=O)c2ccccc21	4	-5	6	-2	1	-21	.	.
CCOc1ccc(N=C2NC(=O)S/C2=C\c2ccc(N(C)C)cc2)cc1	70*	-39	80*	43*	?	54*	96*	113*
Cc1ccc(S(=O)(=O)N2[C@@H](c3ccc(F)cc3)C(C(=O)O)=C[C@H]2CC2CCCC2)cc1	.	-5	.	-3	.	.	.	.
COc1cccc(CNC(=O)COC(=O)CCc2cc(OC)c(OC)c(OC)c2)c1	3	2	-9	-3	.	.	.	.
CCOC(=O)C1=C(O)/C(=C/c2cn(CC(=O)NCC3CCCO3)c3ccccc23)SC1=Nc1ccc(C)cc1 (centres undefined)	81*	-6	77*	-28	.	.	109*	109*
C=CCSC1=N/C(=C/c2ccsc2)C(=O)N1c1ccccc1	5	-6	8	3	1	-18	.	.
COC(=O)C1=C(CSc2nc3c(cc2C#N)CN(C)CC3)OC(N)=C(C#N)C1c1ccccc1F (centres undefined)	86*	0	100*	48*	-5	0	23	21
CCC(=O)OC1(C)C(=O)C=C2C=C(CCCC(=O)OC)OC=C2C1=O (centres undefined)	70*	10	86*	46*	-31*	.	41*	75*
Cc1cc(SCC(=O)N/N=C/c2ccc(O)c(O)c2O)c(C)cc1Br	15	-3	51*	11	1	12	7	34
Cc1ccc(S(=O)(=O)NNC(=O)c2ccccc2O)cc1	16	20	44*	0	0	-8	12	29
CCC(C)[C@H](NC(=O)C1CC(=O)N(c2ccc3c(c2)OCO3)C1)C(=O)NC1CCCCC1 (some centres undefined)	54*	5	60*	38*	-21	.	60*	78*
Fc1ccc(NCc2cccnc2)cc1F	64*	11	71*	24	?	115*	70*	91*
O=C(O)CSc1cccc[n+]1[O-]	4	-3	3	1	1	-15	.	.
CCN1CCN(C(CNS(=O)(=O)c2ccc(F)cc2)c2cccnc2)CC1 (centres undefined)	4	-2	1	6	1	.	.	.
C=CCN(c1ccccc1Cl)S(=O)(=O)c1cccc(C(=O)OCC(=O)N(C)C2CCS(=O)(=O)C2)c1 (centres undefined)	0	4	-5	-3	-2	-8	.	.
CC(C)N=c1scc(-c2ccco2)n1/N=C/c1ccc(O)c(O)c1	4	3	27	2	.	-3	.	.
CCn1c(SCC(=O)c2ccc(O)c(O)c2)nnc1-c1ccccc1	1	-1	13	9	-3	8	.	.
C/C(N)=C(/C#N)C(=O)COC(=O)c1ccccc1C(=O)c1ccc(C)cc1	2	-1	1	2	0	5	.	.
CCC(C(=O)NC1CCCCC1)n1c2ccccc2c2nc(=O)cc(C)n21 (centres undefined)	1	-8	6	3	-1	.	.	.
Cc1c(Br)c(O)c(Br)c2sc(=O)oc12	36*	4	79*	3	.	-10	20	49*
COc1ccc(NC(=S)N=Nc2c(O)[nH]c3ccccc23)cc1	13	13	16	1	1	-6	.	.
CC1(C2CC(=O)c3c(O)ccc(O)c3C2)OCCO1 (centres undefined)	.	10	.	.	.	.	.	.
O=C(NCc1ccco1)c1c2c(nc3ccccc13)CCC2	22	-8	58*	10	-1	62*	30	68*
SMILES	Bcl-xL primary	eLon inh	MCL1-BIM inh	GLD-1 TGE inh	MEX-5 binding	EBV gp42 block	Bcl-xL conf	MCL1 inh confirm
COC(=O)C1=C(C)OC(N)=C(C#N)C1c1ccco1 (centres undefined)	5	-16	9	-3	3	-14	.	.
Cc1ccc(-n2nnnc2CNC(=O)C(=O)c2c[nH]c3ccccc23)cc1C	.	0	.	.	.	.	.	.
Cn1c(N)nc(N)c(NC=O)c1=O	.	-3	.	.	.	.	.	.
O=S(=O)(Nc1ccc(O)c2ccccc12)c1cccs1	9	10	18	4	-13	.	.	.
O=c1oc(-c2ccc(Br)o2)nc2ccccc12	5	3	98*	8	-1	1	-2	13
O=C(NCc1ccncc1)C(=O)NCC1OCCN1S(=O)(=O)c1ccccc1 (centres undefined)	.	5	.	.	.	.	.	.
Cc1ccc(N2C(=O)[C@@H]3[C@H](C2=O)C2CCCN2[C@@H]3C(=O)c2ccccc2)cc1 (some centres undefined)	78*	22	81*	48*	-16	42	64*	76*
CCOC(=O)c1ccccc1NC(=O)N1CCn2c(C)ccc2C1CC (centres undefined)	62*	4	63*	33*	-8	-14	35*	39
Cc1ccc(C)c(OC(C)C(=O)Nc2ccc(S(=O)(=O)Nc3nccs3)cc2)c1 (centres undefined)	6	-9	9	-1	-1	.	.	.
CC1(C)CNc2cc(N)ccc2S1	25	-30	66*	-18	-2	3	32*	43*
Nc1ccc(Nc2ccccc2)c(S(=O)(=O)O)c1	25	-4	42*	2	?	13	48*	78*
CCCn1c(=O)c(C(=O)NCc2ccco2)c(O)c2ccccc21	6	-4	-3	3	1	-15	.	.
CC1=CC2=C(OC1N(C)C)c1cccc3cccc(c13)C2=O (centres undefined)	122*	64*	143*	110*	-22	49	36*	39
C=CCN=c1scc(-c2ccco2)n1/N=C/c1ccc(O)c(O)c1O	14	10	50*	1	-28*	-4	29	78*
Cc1ccc(C)n1-c1cc([N+](=O)[O-])ccc1-n1ccnc1	3	-2	-1	-8	.	-16	.	.
O=C1CCCC2=C1C(c1ccco1)Nc1ccc3ccccc3c12 (centres undefined)	25	6	67*	9	-3	16	28	78*
CC1CCN(c2ccc(NC(=O)C3CCCN3S(=O)(=O)c3ccc(F)cc3)cc2)CC1 (centres undefined)	6	-11	3	-7	.	.	.	.
Cc1nn(-c2ccccc2)c2c1C(c1ccc(O)c(O)c1)N1C(=N2)C(Nc2ccccc2)=Nc2ccccc21 (centres undefined)	64*	3	70*	95*	-1	85*	18	19
COc1cccc(C(=O)NCCC(=O)NCc2cc(=O)n(C)c(=O)n2C)c1	3	-8	5	-2	-1	.	.	.
